Source: the supplement of paper PMC10849652
The full data set covers some 7,900 targets. This sample favours those with a hit. About 0.6% of all pairs of compound and target were hits. Values without a mark were called inactive.

Compound: c1cn2cc(-c3ccc4cn[nH]c4c3)nc(Nc3ccc(N4CCOCC4)cc3)c2n1 [entospletinib]
Assay: log2 fold change, soluble protein after heating vs DMSO (PISA); higher = thermal stabilisation; K562 cells, 10 uM, 30 min; active = over 0.2 and 3.5 SD of the protein, either way, in both replicates (recomputed)
Summary of the method: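 K562 cells at 2×10^6 cells/mL were exposed to 10 μM compound for 30 min, then aliquots were heated for 3 min across 48°C-58°C, pooled, and extracted in PBS containing 0.5% NP-40 at 4°C. The supernatant after 21,000xg for 90 min was taken as soluble protein and measured by TMTpro 16plex LC-MS/MS with channel sums equalised. Thermal stability is reported relative to control samples, with values from duplicates. Fold changes are given on a log2 scale.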

Sequence of UniProt Q16881 (Q16881 whole entry, looked up): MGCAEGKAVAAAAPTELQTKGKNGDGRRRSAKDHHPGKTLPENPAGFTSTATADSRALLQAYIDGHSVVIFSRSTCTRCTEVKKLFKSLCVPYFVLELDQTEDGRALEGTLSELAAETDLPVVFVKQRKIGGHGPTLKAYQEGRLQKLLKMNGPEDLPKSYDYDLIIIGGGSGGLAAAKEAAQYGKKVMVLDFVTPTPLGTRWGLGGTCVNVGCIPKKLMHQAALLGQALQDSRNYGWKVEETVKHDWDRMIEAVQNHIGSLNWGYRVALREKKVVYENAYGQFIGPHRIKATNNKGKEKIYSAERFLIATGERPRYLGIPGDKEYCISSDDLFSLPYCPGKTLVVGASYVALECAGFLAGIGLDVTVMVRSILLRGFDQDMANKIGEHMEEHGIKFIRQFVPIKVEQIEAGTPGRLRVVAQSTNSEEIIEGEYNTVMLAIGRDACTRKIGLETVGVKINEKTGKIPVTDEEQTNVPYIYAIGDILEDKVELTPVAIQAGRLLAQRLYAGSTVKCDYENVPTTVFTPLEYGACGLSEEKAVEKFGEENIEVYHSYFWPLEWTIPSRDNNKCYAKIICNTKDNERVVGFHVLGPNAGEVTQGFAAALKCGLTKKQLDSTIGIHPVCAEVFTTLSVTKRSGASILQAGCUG
Sequence of UniProt Q96LJ8 (Q96LJ8 whole entry, looked up): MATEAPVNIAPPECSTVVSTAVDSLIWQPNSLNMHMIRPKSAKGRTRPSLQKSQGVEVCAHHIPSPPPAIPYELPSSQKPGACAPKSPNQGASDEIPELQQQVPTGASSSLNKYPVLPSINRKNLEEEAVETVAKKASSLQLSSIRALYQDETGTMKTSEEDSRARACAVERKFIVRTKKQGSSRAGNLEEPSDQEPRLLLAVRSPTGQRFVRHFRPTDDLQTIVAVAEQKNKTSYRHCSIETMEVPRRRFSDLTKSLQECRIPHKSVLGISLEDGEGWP
Sequence of UniProt Q9BZH6 (Q9BZH6 whole entry, looked up): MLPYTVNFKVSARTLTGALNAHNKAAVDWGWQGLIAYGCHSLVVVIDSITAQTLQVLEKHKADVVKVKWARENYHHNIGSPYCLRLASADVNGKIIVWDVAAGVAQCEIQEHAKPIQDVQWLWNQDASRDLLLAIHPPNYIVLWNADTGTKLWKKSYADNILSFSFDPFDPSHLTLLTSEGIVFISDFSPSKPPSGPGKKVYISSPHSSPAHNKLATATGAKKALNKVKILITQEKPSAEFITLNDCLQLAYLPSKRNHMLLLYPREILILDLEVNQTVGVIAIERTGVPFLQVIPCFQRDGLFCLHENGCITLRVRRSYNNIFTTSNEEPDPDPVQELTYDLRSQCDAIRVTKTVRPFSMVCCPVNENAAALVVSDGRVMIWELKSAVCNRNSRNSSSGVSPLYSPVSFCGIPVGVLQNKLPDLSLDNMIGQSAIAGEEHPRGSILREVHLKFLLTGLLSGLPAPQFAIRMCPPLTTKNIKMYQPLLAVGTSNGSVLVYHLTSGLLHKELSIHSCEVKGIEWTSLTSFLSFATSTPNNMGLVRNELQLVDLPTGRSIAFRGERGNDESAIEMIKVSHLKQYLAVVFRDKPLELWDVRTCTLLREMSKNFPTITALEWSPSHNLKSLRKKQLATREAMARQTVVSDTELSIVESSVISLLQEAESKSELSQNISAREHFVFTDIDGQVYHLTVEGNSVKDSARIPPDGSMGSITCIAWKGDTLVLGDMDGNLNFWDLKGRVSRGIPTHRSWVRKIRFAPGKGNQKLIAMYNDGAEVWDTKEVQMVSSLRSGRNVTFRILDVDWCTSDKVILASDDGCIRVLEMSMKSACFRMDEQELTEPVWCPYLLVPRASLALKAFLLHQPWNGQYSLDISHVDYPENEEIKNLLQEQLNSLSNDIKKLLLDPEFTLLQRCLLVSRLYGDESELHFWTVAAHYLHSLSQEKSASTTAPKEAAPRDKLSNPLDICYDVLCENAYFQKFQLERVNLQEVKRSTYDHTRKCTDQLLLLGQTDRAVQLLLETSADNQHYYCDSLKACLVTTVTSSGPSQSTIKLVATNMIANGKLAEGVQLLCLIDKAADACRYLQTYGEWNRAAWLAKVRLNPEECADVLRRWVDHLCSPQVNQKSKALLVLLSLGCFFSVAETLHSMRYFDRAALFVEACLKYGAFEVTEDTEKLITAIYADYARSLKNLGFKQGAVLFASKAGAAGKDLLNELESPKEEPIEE
Sequence of UniProt Q9H3M7 (Q9H3M7 whole entry, looked up): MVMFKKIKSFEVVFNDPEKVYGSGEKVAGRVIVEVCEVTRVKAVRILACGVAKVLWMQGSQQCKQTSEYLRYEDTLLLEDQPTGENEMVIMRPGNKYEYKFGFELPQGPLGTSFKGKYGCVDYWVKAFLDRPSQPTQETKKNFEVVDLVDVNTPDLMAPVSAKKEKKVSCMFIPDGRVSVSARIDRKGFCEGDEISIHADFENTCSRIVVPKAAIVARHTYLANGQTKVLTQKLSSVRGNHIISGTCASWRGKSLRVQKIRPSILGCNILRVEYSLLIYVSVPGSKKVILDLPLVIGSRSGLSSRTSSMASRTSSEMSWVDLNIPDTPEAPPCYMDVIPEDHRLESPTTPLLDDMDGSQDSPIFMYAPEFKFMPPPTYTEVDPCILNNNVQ
Sequence of UniProt Q5U3C3 (Q5U3C3 whole entry, looked up): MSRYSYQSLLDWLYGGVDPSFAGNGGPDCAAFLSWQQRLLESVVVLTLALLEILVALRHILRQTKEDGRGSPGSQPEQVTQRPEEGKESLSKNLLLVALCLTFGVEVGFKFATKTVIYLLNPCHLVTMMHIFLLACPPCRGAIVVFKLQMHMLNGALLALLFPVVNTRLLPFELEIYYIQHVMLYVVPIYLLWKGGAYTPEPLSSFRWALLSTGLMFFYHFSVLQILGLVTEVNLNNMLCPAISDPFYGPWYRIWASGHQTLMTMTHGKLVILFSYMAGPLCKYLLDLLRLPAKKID
Sequence of UniProt P13010 (P13010 whole entry, looked up): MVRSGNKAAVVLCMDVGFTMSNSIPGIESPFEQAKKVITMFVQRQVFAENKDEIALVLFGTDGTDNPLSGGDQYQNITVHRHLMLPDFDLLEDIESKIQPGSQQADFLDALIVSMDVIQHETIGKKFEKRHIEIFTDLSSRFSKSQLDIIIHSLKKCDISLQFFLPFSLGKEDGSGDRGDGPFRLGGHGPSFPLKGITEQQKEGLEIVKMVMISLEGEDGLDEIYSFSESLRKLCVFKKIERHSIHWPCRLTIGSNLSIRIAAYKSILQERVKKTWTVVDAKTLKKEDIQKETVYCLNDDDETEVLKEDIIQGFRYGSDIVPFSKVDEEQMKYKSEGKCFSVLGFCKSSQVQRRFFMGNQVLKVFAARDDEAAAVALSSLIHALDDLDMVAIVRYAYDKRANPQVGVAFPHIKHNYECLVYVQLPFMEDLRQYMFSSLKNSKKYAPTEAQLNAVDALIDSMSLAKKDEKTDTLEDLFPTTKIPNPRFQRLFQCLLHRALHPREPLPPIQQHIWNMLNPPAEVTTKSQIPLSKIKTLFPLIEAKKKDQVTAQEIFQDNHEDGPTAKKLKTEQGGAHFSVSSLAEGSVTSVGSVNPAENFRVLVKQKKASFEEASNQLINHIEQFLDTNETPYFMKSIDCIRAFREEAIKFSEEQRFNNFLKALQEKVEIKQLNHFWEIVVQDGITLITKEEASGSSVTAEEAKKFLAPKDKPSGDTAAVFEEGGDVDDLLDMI
Sequence of UniProt Q7Z5K2 (Q7Z5K2 whole entry, looked up): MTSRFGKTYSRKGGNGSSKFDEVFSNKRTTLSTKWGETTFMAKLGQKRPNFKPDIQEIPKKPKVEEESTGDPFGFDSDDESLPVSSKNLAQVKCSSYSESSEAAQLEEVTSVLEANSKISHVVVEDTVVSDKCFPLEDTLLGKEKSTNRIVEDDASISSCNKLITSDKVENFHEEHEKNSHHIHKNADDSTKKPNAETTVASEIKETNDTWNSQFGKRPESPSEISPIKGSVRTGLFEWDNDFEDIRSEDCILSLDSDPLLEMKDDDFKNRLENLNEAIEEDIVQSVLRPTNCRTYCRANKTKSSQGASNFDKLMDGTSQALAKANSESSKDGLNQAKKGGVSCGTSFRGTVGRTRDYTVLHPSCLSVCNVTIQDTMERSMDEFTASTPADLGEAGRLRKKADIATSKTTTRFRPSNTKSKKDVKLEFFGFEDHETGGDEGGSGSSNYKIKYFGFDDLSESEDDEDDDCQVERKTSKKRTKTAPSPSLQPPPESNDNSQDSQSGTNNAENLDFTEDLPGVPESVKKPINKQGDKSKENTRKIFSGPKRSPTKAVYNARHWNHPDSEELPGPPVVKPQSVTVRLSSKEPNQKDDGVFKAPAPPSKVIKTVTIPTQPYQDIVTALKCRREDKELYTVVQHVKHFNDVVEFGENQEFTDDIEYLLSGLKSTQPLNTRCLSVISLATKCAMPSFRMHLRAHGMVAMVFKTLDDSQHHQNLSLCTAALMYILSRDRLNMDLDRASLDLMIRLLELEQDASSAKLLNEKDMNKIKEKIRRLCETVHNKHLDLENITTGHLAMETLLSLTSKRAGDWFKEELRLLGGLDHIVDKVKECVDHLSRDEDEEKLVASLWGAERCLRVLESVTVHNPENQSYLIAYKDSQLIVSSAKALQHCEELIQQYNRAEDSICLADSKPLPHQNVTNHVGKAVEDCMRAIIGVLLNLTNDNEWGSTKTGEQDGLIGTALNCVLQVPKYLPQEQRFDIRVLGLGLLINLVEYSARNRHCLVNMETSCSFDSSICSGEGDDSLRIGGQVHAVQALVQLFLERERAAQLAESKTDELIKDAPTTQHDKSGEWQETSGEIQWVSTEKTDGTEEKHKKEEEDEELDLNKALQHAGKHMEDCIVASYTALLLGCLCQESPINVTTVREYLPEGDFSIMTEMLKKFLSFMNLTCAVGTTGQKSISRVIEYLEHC
Sequence of UniProt O95379 (O95379 whole entry, looked up): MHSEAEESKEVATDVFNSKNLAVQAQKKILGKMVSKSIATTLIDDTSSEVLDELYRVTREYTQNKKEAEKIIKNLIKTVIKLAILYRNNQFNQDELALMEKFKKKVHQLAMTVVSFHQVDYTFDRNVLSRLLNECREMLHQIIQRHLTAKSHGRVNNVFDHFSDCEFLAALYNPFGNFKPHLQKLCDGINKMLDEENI

| Target | log2 fold change |
| --- | --- |
| TOM1 isoform 2 (UniProt O60784) | 0.009 |
| TRABD (UniProt Q9H4I3) | 0.047 |
| UXT isoform 2 (UniProt Q9UBK9) | -0.012 |
| UBAP2L (UniProt F8W726) | -0.078 |
| VWA3B isoform 6 (UniProt Q502W6) | -0.237 |
| TXNIP (UniProt Q9H3M7) | -0.146 |
| TUBA4A (UniProt C9JJQ8) | -0.27 |
| VKORC1 (UniProt Q9BQB6) | 0.006 |
| TSFM (UniProt P43897) | -0.191 |
| TNPO1 (UniProt Q92973) | -0.001 |
| UTP14A (UniProt Q9BVJ6) | 0.042 |
| TNPO2 (UniProt O14787) | -0.063 |
| VPS39 (UniProt Q96JC1) | -0.007 |
| WNK1 isoform 7 (UniProt Q9H4A3) | -0.005 |
| TMEM164 (UniProt Q5U3C3) | 0.007 |
| USP7 (UniProt Q93009) | -0.019 |
| TRAPPC13 isoform 5 (UniProt A5PLN9) | -0.022 |
| TNFAIP8 isoform 4 (UniProt O95379) | 0.036 |
| TMEM106B (UniProt Q9NUM4) | -0.049 |
| WDR47 (UniProt O94967) | 0.011 |

| Target | log2 fold change |
| --- | --- |
| WBP4 (UniProt O75554) | 0.036 |
| WDR11 (UniProt Q9BZH6) | -0.403 |
| XRCC5 (UniProt P13010) | -0.039 |
| TXNRD1 (UniProt Q16881) | 0.054 |
| TVP23C (UniProt Q96ET8) | 0.419 (active) |
| WAPL isoform 3 (UniProt Q7Z5K2) | -0.037 |
| TMEM263 (UniProt Q8WUH6) | -0.032 |
| VPS8 (UniProt Q8N3P4) | 0.034 |
| TMEM128 (UniProt Q5BJH2) | 0.018 |
| TXNL1 (UniProt O43396) | 0.034 |
| WDR46, A0A0G2JJL1 | 0.023 |
| VPS41 (UniProt P49754) | 0.017 |
| TMEM268 isoform 3 (UniProt Q5VZI3) | -0.054 |
| UBXN10 (UniProt Q96LJ8) | 0.013 |
| WDCP (UniProt Q9H6R7) | -0.024 |
| USO1 isoform 2 (UniProt O60763) | -0.017 |
| UBA6 | 0.014 |
| WDR7 (UniProt Q9Y4E6) | 0.126 |
| TUBAL3 (UniProt A6NHL2) | -0.351 |
| WASH2P (UniProt Q6VEQ5) | 0.015 |
